Consider 14 molecules from PubChem BioAssay (NCI).

Test systems include SR leukemia; RPMI-8226 leukemia; OVCAR-8 ovarian; OVCAR-5 ovarian; OVCAR-4 ovarian; SK-OV-3 ovarian; IGROV1 ovarian; OVCAR-3 ovarian; HS 578T breast; NCI/ADR-RES ovarian.
Experiment in all cases: NCI-60 one-dose screen, 48 h (100 = growth as untreated, 0 = no growth, -100 = all killed)
Holding throughout (conditions): 10 µM unless noted

This is part of a sample that, as a whole, favours compounds with a hit. Of some 83,000 tested, about 20% had one in any assay.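 Results are percent growth after 48 hours of single-concentration exposure. 100 means growth as in untreated cells, lower positive values show inhibition; negative values down to -100 show cell death.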 Unmarked numbers belong to inactive results. Calls of active or inactive are those of the source. Rule for the calls: active = growth percent below 10; inactive = the rest.

Consider `Cc1ccc2c(c1)C(=O)C(c1c(-c3[nH]c(=O)c4ccc(C)cc4c3O)c(O)c3ccccc3c1O)=NC2=O`, for which the growth was 23.1% with SR leukemia; 32.8% with RPMI-8226 leukemia; 14.4% in the experiment with OVCAR-8 ovarian; 66.4% with OVCAR-5 ovarian; 25.2% with OVCAR-4 ovarian; 44% with SK-OV-3 ovarian. In addition, the growth is 6.46% (active) in the experiment with IGROV1 ovarian, -38.7% (active) in the experiment with OVCAR-3 ovarian, 32.4% in the experiment on HS 578T breast and 14.9% with NCI/ADR-RES ovarian.

In the case of `CC(C)(C)c1cn2cccc(C(=O)N3CCN(CC(=O)Nc4ccc(Cl)cc4C(=O)c4ccccc4Cl)CC3)c2n1`, the growth in the experiment with SR leukemia is 13.2%; in the experiment on RPMI-8226 leukemia, 24.1%; with OVCAR-8 ovarian, 51%; with OVCAR-5 ovarian, 75.1%; in the experiment with OVCAR-4 ovarian, 50.6%; with SK-OV-3 ovarian, 91.4%. In addition, the growth was 51.2% in the experiment with IGROV1 ovarian, 75.7% in the experiment on OVCAR-3 ovarian, 32.2% in the experiment with HS 578T breast and 39.5% with NCI/ADR-RES ovarian.

As to `Cc1cc(NC(=O)COC(=O)c2sc3cc(F)ccc3c2Cl)no1`, the growth in the experiment with SR leukemia is 108%; with RPMI-8226 leukemia, 114%; in the experiment on OVCAR-8 ovarian it was 112%; in the experiment on OVCAR-5 ovarian, 100%; in the experiment with OVCAR-4 ovarian, 105%; in the experiment with SK-OV-3 ovarian, 111%. Moreover, the growth was -31.8% (active) with IGROV1 ovarian, 120% in the experiment with OVCAR-3 ovarian, 123% with HS 578T breast and 107% in the experiment on NCI/ADR-RES ovarian.

Take `CCSc1nnc(NC(=O)Cc2ccc(Cl)cc2)s1`: the growth in the experiment with SR leukemia is 103%; with RPMI-8226 leukemia, 116%; with OVCAR-8 ovarian, 113%; in the experiment on OVCAR-5 ovarian, 97.1%; in the experiment with OVCAR-4 ovarian, 107%; with SK-OV-3 ovarian, 106%. Besides, the growth was -24.9% (active) in the experiment on IGROV1 ovarian, 106% in the experiment with OVCAR-3 ovarian, 110% in the experiment on HS 578T breast and 104% in the experiment on NCI/ADR-RES ovarian.

As to `CCOC(=O)C(Cc1ccccc1)n1c(O)c(C=Nc2ccc(C(=O)OCCN(CC)CC)cc2)sc1=O` (centres undefined), the growth in the experiment on SR leukemia is 23.7%; in the experiment with RPMI-8226 leukemia, 68%; in the experiment on OVCAR-8 ovarian, 92.8%; with OVCAR-5 ovarian, 100%; in the experiment with OVCAR-4 ovarian it was 89.4%; in the experiment on SK-OV-3 ovarian, 106%. For the same molecule, the growth was 97.5% in the experiment on IGROV1 ovarian, 93% with OVCAR-3 ovarian, 88.1% in the experiment on HS 578T breast and 107% in the experiment with NCI/ADR-RES ovarian.

With `O=S(=O)(NCCCNc1nccc(-c2c(-c3ccc(F)c(O)c3)nc3sccn23)n1)c1ccc(Cl)cc1`, the growth is 61.6% with SR leukemia; 43.1% in the experiment with RPMI-8226 leukemia; 52.9% in the experiment with OVCAR-8 ovarian; 129% in the experiment on OVCAR-5 ovarian; 99.1% in the experiment with OVCAR-4 ovarian; 85.3% with SK-OV-3 ovarian. The growth in the experiment on IGROV1 ovarian is 80.2%; in the experiment on OVCAR-3 ovarian it was 88.7%; with HS 578T breast, 91.1%; in the experiment on NCI/ADR-RES ovarian, 103%.

Regarding `CN(C)CCCNC(=O)C(c1ccccc1)c1ccccc1`, the growth is 105% in the experiment on SR leukemia; 101% in the experiment on RPMI-8226 leukemia; 102% in the experiment with OVCAR-8 ovarian; 111% with OVCAR-5 ovarian; 118% in the experiment with OVCAR-4 ovarian; 112% in the experiment on SK-OV-3 ovarian. The growth in the experiment on IGROV1 ovarian was 117%; in the experiment on OVCAR-3 ovarian it was 113%; with HS 578T breast it was 110%; with NCI/ADR-RES ovarian it was 97.7%.

`COc1ccc(/C=C/C(=O)OCC(=O)NNC(=O)c2ccccc2)cc1OC`: the growth in the experiment with SR leukemia is 71.8%; in the experiment with RPMI-8226 leukemia, 79.7%; in the experiment on OVCAR-8 ovarian it was 102%; in the experiment on OVCAR-5 ovarian it was 113%; in the experiment on OVCAR-4 ovarian it was 101%; in the experiment on SK-OV-3 ovarian, 113%. Also, the growth with IGROV1 ovarian was 87.8%; in the experiment on OVCAR-3 ovarian it was 99.8%; in the experiment with HS 578T breast it was 103%; in the experiment on NCI/ADR-RES ovarian it was 116%.

Regarding `Nc1nc(-c2cc3ccccc3o2)cc(=O)c(=O)[nH]1`, the growth in the experiment with SR leukemia is 90.9%; in the experiment with RPMI-8226 leukemia, 95.7%; with OVCAR-8 ovarian, 107%; in the experiment with OVCAR-5 ovarian, 105%; with OVCAR-4 ovarian, 102%; in the experiment with SK-OV-3 ovarian it was 96.7%. For the same molecule, the growth with IGROV1 ovarian was 100%; in the experiment on OVCAR-3 ovarian, 102%; in the experiment with HS 578T breast, 88.2%; in the experiment with NCI/ADR-RES ovarian, 109%.

Consider `CC1=C(C#N)C(C)(C)C(C#N)=C(C)N1`, for which the growth is 95.8% in the experiment on SR leukemia; 98.3% with RPMI-8226 leukemia; 100% in the experiment with OVCAR-8 ovarian; 87.7% with OVCAR-5 ovarian; 99.2% in the experiment with OVCAR-4 ovarian; 110% with SK-OV-3 ovarian. The growth in the experiment with IGROV1 ovarian was 121%; in the experiment on OVCAR-3 ovarian, 107%; in the experiment on HS 578T breast it was 102%.

For the molecule `O=C(/C=C/CN1CCOCC1)Nc1cc2c(Nc3ccc(F)c(Cl)c3F)ncnc2cc1OCCOC(F)F`, the growth is 60.7% in the experiment with SR leukemia; 17.8% with RPMI-8226 leukemia; 49.6% with OVCAR-8 ovarian; 49.6% in the experiment with OVCAR-5 ovarian; 54.7% in the experiment with OVCAR-4 ovarian; 11.8% in the experiment on SK-OV-3 ovarian. Also, the growth in the experiment with IGROV1 ovarian is -11.1% (active); in the experiment on OVCAR-3 ovarian, 48.9%; in the experiment on HS 578T breast, 23.1%; in the experiment with NCI/ADR-RES ovarian it was 36.2%.

As for `COc1ccc(S(=O)(=O)NCCNc2nccc(-c3c(-c4ccccc4)nc4sccn34)n2)cc1`, the growth is 12.8% in the experiment with SR leukemia; 27.4% in the experiment with RPMI-8226 leukemia; 26.7% with OVCAR-8 ovarian; 73.8% in the experiment with OVCAR-5 ovarian; 27.8% in the experiment with OVCAR-4 ovarian; 23% in the experiment with SK-OV-3 ovarian. In addition, the growth was 6.6% (active) with IGROV1 ovarian, 12.4% with OVCAR-3 ovarian, 47% in the experiment on HS 578T breast and 17.1% in the experiment on NCI/ADR-RES ovarian.

As to `Cc1ccc(C2=NN(c3ccc(S(N)(=O)=O)cc3)C(c3cn(-c4ccccc4)nc3-c3ccccc3)C2)cc1` (centres undefined), the growth with SR leukemia is 11.7%; in the experiment with RPMI-8226 leukemia it was 39.7%; in the experiment on OVCAR-8 ovarian, 86.3%; in the experiment with OVCAR-5 ovarian, 115%; with OVCAR-4 ovarian it was 105%; in the experiment on SK-OV-3 ovarian, 93.4%. In addition, the growth in the experiment on IGROV1 ovarian is 88.5%; with OVCAR-3 ovarian, 56.1%; with HS 578T breast, 96.6%; in the experiment on NCI/ADR-RES ovarian, 90.6%.

Turning to `COc1ccc(C2SCC(=O)N2NC(=O)c2ccc(NC(=O)c3ccccn3)cc2)cc1OC` (centres undefined), the growth is 90.9% with SR leukemia; 96.3% in the experiment with RPMI-8226 leukemia; 98% in the experiment with OVCAR-8 ovarian; 100% in the experiment on OVCAR-5 ovarian; 100% with OVCAR-4 ovarian; 102% in the experiment on SK-OV-3 ovarian. For the same molecule, the growth in the experiment with IGROV1 ovarian was 101%; with OVCAR-3 ovarian it was 101%; in the experiment on HS 578T breast, 102%; with NCI/ADR-RES ovarian it was 105%.
